# Assay outcomes from PubChem.
# Rows were chosen to be rich in hits. Some 1.8% of all compounds tested hit in one or more screens of this group.
# PAX8 inh HTS = inhibitors of PAX8-driven TPO luciferase reporter, primary screen, RMG-I cells, single concentration; SteadyGlo, 24 h; inhibition, % at 12.6 µM; hit rate 1.2% among 360,000;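 active = mean replicate inhibition at least 60% with every replicate also reaching 60%; inconclusive = only one of the two criteria is met; inactive = mean below 60% and not all replicates reaching 60%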;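 note: luciferase light reporting Pax8 driven TPO promoter activity; plate controls were median of neutral control wells for no effect and mitoxantrone controls for full effect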
# EWS-Fli inh = EWS/Fli-driven NR0B1 reporter inhibitors, primary screen, A673 cells, NR0B1 luciferase, luminescence, MLPCN library. viability-normalised. inhibition, % at 12.6 µM. hit rate 0.67% among 350,000;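 active = mean inhibition of at least 50% after viability correction, with every replicate also passing that limit; inconclusive = mean reaches 50% but only one of two replicates passes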;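 note: firefly luciferase signal divided by Alamar Blue viability fluorescence both relative to DMSO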
# LGR2 antag = inhibitors of bursicon-induced LGR2 CRE-luciferase signal, primary screen, cell-based, HEK293, CRE-luciferase reporter, bursicon stimulation; bursicon-stimulated, 4 h; inhibition, % at 9.99 µM; hit rate 0.35% among 380,000; AID 720647, 2013;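 active = drop in luminescence signal, shown as inhibition above about 50% in the replicate tests, limit read from the data, passing the limit was not always enough; inconclusive = probably only some replicates passing the limit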;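 note: agonist challenge used bursicon conditioned medium at about half maximal strength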
# CFTR F508del cor = F508del CFTR correction, initial screen, CFBE line, single point. CFBE cells, YFP halide quenching; stimulated with forskolin plus potentiator P3; % fluorescence drop versus neutral controls. activity (quench increase), % at 7.58 µM. hit rate 0.36% among 350,000. AID 720511, 2013;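 active = mean added fluorescence quench of at least 8% versus neutral control, with both replicates also reaching 8%; inconclusive = only one of the mean or replicate conditions met; inactive = mean below 8% and not both replicates reaching 8%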;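 note: cells transiently co-express mutant CFTR-F508del with the halide-sensitive YFP; corrector assay measuring rescue of mutant channel to the surface after 24 h compound exposure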
# DNA binding = DNA binders by acridine orange displacement, dose response, counter-screen for EWS/Fli inhibitor project, biochemical, fluorescence polarization, cherry-pick; AC35, µM (titrated, usually from 68 µM), without a hit: at the highest dose activity change, negative = DNA binding; AID 720586, 2013; shares compounds with EWS-Fli inh; salmon sperm DNA acridine orange fluorescence polarization; hit rate 2% among 640;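 active = fitted curve reaches a 35% signal fall AC35 below twice the sample's top valid tested dose, actives reach about 48 µM in these data; inactive = the rest, including activity in the rising direction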;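 note: lower polarization ratio signals compound binding to DNA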
# * hit, by the source's call; u = inconclusive; x = no result given; ! = not confirmed by another sample.
SMILES,PAX8 inh HTS,EWS-Fli inh,LGR2 antag,CFTR F508del cor,DNA binding
C/C=C/c1ccc([C@H]2[C@@H](CO)N3C(=O)CN(S(=O)(=O)c4cccc(F)c4)C[C@@H]23)cc1,x,52*,-23,-2,-2%
COc1cccc(S(=O)(=O)N(C)C[C@@H]2OCc3cnnn3CCCC(=O)N([C@H](C)CO)C[C@H]2C)c1,6,4,-3,-5,x
COc1cccc(CN2CC(C(=O)NCCc3ccccc3C(F)(F)F)CCC2=O)c1 (configuration not stated),-3,-13,-1,1,x
Cc1cccc(OCC(=O)NCc2nnc3ccc(C(F)(F)F)cn23)c1C,-3,7,-11,3,x
COc1ccccc1CC(Cc1nc2ccccc2[nH]1)c1nc2ccccc2[nH]1 (configuration not stated),18,7,-21,5,x
C[C@@H]1CN([C@@H](C)CO)C(=O)Cc2cc(NC(=O)Nc3cccc4ccccc34)ccc2O[C@H]1CN(C)S(=O)(=O)c1ccc(F)cc1,-10,15,3,3,x
Cc1occc1-c1n[nH]c(=S)n1C,6,75*,x,-1,-7%
Cc1noc(C)c1S(=O)(=O)Nc1ccc2c(c1)C(=O)N([C@H](C)CO)C[C@H](C)[C@@H](CN(C)C(=O)NC1CCCCC1)OCCCC[C@@H](C)O2,-1,-9,-15,0,x
Cc1cc(NC(=O)CCN2C(=O)/C(=C/c3ccccc3Cl)SC2=S)no1,7,-5,5,x,x
COc1ccc(C(=O)Nc2cc(C)nn2-c2nc3ccccc3[nH]2)c(OC)c1,-7,-1,0,-4,x
C/C(=N\N(c1ccccc1)c1ccccc1)c1ccco1,6,58*,14,-1,0%
C[C@@H]1CN([C@@H](C)CO)C(=O)Cc2cc(NC(=O)C3CCCCC3)ccc2O[C@H]1CN(C)Cc1ccc(C(=O)Nc2ccccc2N)cc1,x,52*,-6,-1,-7%
COC(=O)[C@]12CCCCC=C1N(Cc1ccc(Cl)cc1Cl)C(=O)[C@H](CC(=O)NCc1ccc(C)o1)C2,-13,2,-7,0,x
COc1ccc2oc(-c3ccccc3)cc(=O)c2c1,x,60*,64*,-1,-4%
COc1ccc(S(=O)(=O)Nc2ccc3c(c2)C(=O)N([C@H](C)CO)C[C@H](C)[C@H](CN(C)Cc2ccc(C(F)(F)F)cc2)OCCCC[C@@H](C)O3)cc1,47,1,2,4,x
CC1(C)Oc2cc3oc(-c4cc(O)cc(O)c4)cc3cc2CC1O (configuration not stated),x,76*,82*,-2,-1%
Cc1noc(C)c1S(=O)(=O)Nc1ccc2c(c1)C(=O)N([C@@H](C)CO)C[C@@H](C)[C@@H](CN(C)C(=O)Nc1ccc(C(F)(F)F)cc1)OCCCC[C@@H](C)O2,26,6,-4,2,x
COC(=O)C1=C(C)N(Cc2ccccc2C(F)(F)F)C(=NCc2ccc(OC)cc2)NC1c1ccc(C(F)(F)F)cc1 (configuration not stated),37,55*,5,3,-7%
COc1ccc(CC(N)c2csc(NC(=O)Nc3cccc(C(F)(F)F)c3)n2)cc1 (configuration not stated),-3,53*,-4,1,-4%
C[C@@H]1CN([C@@H](C)CO)C(=O)c2cc(N(C)C)ccc2O[C@H]1CN(C)Cc1ccc(C(=O)Nc2ccccc2N)cc1,-21,63*,9,-1,-7%
Cc1[nH][nH]c(=O)c1C(c1c(C)[nH][nH]c1=O)c1cn(Cc2ccc(Cl)c(Cl)c2)c2ccccc12,28,53*,-1,0,2%
O=C(/C=C/c1cc(Br)ccc1O)c1ccco1,13,59*,27,-2,-17%
CC(C)NC(=O)N(C)C[C@@H]1Oc2cc(C#Cc3ccc(F)cc3)ccc2S(=O)(=O)N([C@H](C)CO)C[C@H]1C,x,56*,18,3,-9%
CN(C)CC#Cc1ccc([C@@H]2[C@H]3CN(C(=O)NC4CCCC4)CCCCN3[C@H]2CO)cc1,-2,1,11,0,x
COc1ccc2c3c([nH]c2c1)[C@H](CO)N(C(=O)Cc1ccccc1)CC31CN(C(=O)Nc2ccccc2F)C1,x,-1,17,-1,x
CCN(Cc1ccccc1)c1ccc(/C=N/N=C(N)N)cc1,x,57*,62*,9.9*,-12%
